# Measurements taken from the supplement of paper PMC6555819.
# Columns and labels:
# Assay in all cases: PBM binding z-score (relative to random genomic background probes); higher = stronger binding; sequences stand for … in GC…GCGATTGACAGCGTAGAATGAAGG
# [1] = system: RARb homodimer (NR concentration 270 nM)
# Procedure, shortened: (§1)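 Custom Agilent 4×180K protein-binding microarrays carried double-stranded probes, each with a 34-nt variable region. These regions held direct-repeat seeds, single-nucleotide variants, half-site ablations and random human genomic background sequences. Ligand-free nuclear receptor dimers were incubated on the arrays for 1 h, antibodies against each partner (one per run) detected binding, and scanned fluorescence was regression-normalized. Binding z-scores take the random background probes as reference.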
# [2] = system: RARg:RXRa (NR concentration 270 nM, RXRa partner concentration 90 nM)
# Procedure, shortened: as §1
# [3] = system: RARg homodimer (NR concentration 270 nM)
# Procedure, shortened: as §1
# [4] = system: RXRa DBDmut IVT, anti-RXR (DBD mutation: RXRa K156A/R161A, NR concentration 90 nM)
# Procedure, shortened: as §1
# [5] = system: RXRa homodimer (NR concentration 180 nM)
# Procedure, shortened: as §1
# [6] = system: THRa:RXRa (NR concentration 90 nM, RXRa partner concentration 90 nM)
# Procedure, shortened: as §1
# [7] = system: THRa homodimer (NR concentration 90 nM)
# Procedure, shortened: as §1
# [8] = system: VDR homodimer (NR concentration 270 nM)
# Procedure, shortened: as §1
Sequence,PBM binding z-score [1],PBM binding z-score [2],PBM binding z-score [3],PBM binding z-score [4],PBM binding z-score [5],PBM binding z-score [6],PBM binding z-score [7],PBM binding z-score [8]
GATAGAGGGTCAAGGCCAGAGTACGCGTATTGAT,3.47,4.81,4.67,1.49,4.38,2.65,0.388,1.59
CCTACTGCGCCAAAGGTCATTGATTCCAATGCTC,4.88,5.4,4.69,2.16,6.21,3.46,1.9,3.56
TCATATAGGTAAATGCGAGGTGAAAGTCCGATCT,1.05,0.929,0.538,1.89,1.18,2.78,1.54,0.605
ACTTACCGGTCAACGAGGTTATAGCACGCGTATA,2.92,3.45,3.85,1.25,2.27,2.69,1.21,2.26
AGAATGAGGTTACCAAAGATCAGGTAAACGCTTG,0.973,2.09,1.47,0.793,2.75,2.98,1.22,0.168
CTCGAAAGGTCGTGCTCAGGTGAGGATACCAAAC,2.88,5.12,3.74,2.24,4.62,4.22,2.06,0.965
ATCGAAAGGCCGAAGGTGAGTATACCCACCCGAA,0.463,0.847,0.8,-0.881,0.581,0.037,-0.66,-0.679
TCTGCTAGGTCATTTGGTCAGCTAACGAGCTGCC,2.97,3.84,4.17,2.58,2.34,2.42,0.658,1.49
CGTCAAAGTTCAAATAAGGTAACGTAAAGCACGC,4.02,5.64,6.52,4.78,5.4,5.07,2.01,4.33
CCGCGTAGGTTATGGGGCATTCAGGCAACGGTGA,1.05,0.489,0.397,-0.64,0.576,0.529,0.176,-0.154
ATCACTAGGTAAAGATAGTTCAGTGAATGCAAAT,0.839,0.649,0.795,-0.617,0.325,0.492,0.0795,0.49
CGTCCAAGGTCATAGGAGGCCAGTGAAGACAGAT,4.11,5.88,5.84,3.97,5.41,4.9,2.32,3.03
CCTAGCAGGCCAATCTGGGTCACTGAAGGCTTGA,2.38,1.15,1.38,0.114,0.872,3.79,0.399,-0.314
CAAACTACGTCAAGGTCAAAGTCGGTTTGTGCCA,4.2,4.46,4.3,2.66,4.77,3.96,3.63,4.35
GCGACTGGGGCACAGCAGGTTACCATAAGGTTGG,1.23,0.566,0.841,-0.647,0.331,2.47,-0.0588,-0.59
GCTGCTAGGTCAGGTTGGTCAGCTACCGGGTACG,2.79,2.17,3.73,0.371,0.808,1.76,0.717,0.476
ACAGGCAGGTGAGTGAAGGTAACTCAGCTGGACG,0.0493,-0.184,0.135,-0.851,0.135,1.31,-0.451,-0.884
ACTAGCAGGCCAAGGTTCACTCAAGATTAGTCCG,1.66,1.53,1.15,1.75,1.58,1.31,0.0178,3.42
CGTCCAAGGTCAAAGGTCAGTGATGAGATGACGG,5.76,8.67,7.8,3.72,10.1,4.87,3.03,4.03
TCATATAGGTAAAAGGTGAAAGTTGGTGTGGTAA,2.19,2.24,0.981,1.89,3.27,1.9,0.96,0.577
CGTCCAAGGTCAAAGGTAAGTGAAGAGATGACGG,4.06,6.23,6.89,3.8,7.74,3.91,1.96,2.48
ATCTCTAGGTAAACGTTCAGTGAATCCCGAGGAT,-0.498,0.172,0.369,-0.148,0.0015,0.136,0.162,-0.489
CGTGCAAGGTCAATGCTAGGTCAGTGAAAGCATT,4.95,7.96,7.27,3.39,5.44,4.64,2.44,2.89
TAGCCTAGGTCATGGGCTAGTATACCACGCGAAC,2.79,4.26,4.32,-0.132,3.45,3.07,0.81,0.156
TCTTGTAGATCAGCAGGTTAAGACAGCTGGCCAA,0.0345,0.0307,-0.276,0.415,0.431,0.272,-0.416,-0.184
CCTGCTAGGTCAATGGTCAGGTAAAGCAGCTCGC,2.93,3.45,4.27,1.52,2.28,2.65,1.34,0.248
TCGAGTAGGCTACCAATGGGGCATTCAGCTTTCT,-0.245,-0.505,-0.706,-0.0858,-0.356,-0.828,-0.931,-0.898
TAGCCTAGGTCATTCAAGGGCCAGTATAGAAAGC,3.38,5.84,4.64,1.71,3.14,4.3,0.514,1.25
